From PubChem BioAssay (NCI)
Compounds without any hit were thinned out: in the full panel of roughly 83,000, 20% have a hit.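 Compound tested at a single concentration for 48 hours in 96-well plates; a percent growth value below 10 was scored as active.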 Values without a mark were called inactive.

System: MDA-MB-468 breast
Assay: NCI-60 one-dose screen, 48 h (100 = growth as untreated, 0 = no growth, -100 = all killed)
Details: 10 µM unless noted

| SMILES | growth [%] |
| --- | --- |
| S=C1CCSC(=S)N1CCCN1C(=S)CCSC1=S | 37.8 |
| Cc1nn2c(/C=C3/C(=O)Nc4ccc(Cl)cc43)c(-c3ccccc3)nc2s1 | 35.7 |
| CCN1C(=O)N(CC)C2Nn3c(s/c(=C4\C(=O)N(CCC(C)C)c5ccccc54)c3=O)=NC21 (stereo not drawn) | 11.6 |
